Shown are actives, neighbours in structure and some others; about 3.5% of the full set was active somewhere.
GPR151 activ: human GPR151 activation; Q8TDV0; PathHunter beta-arrestin GPR151 cells, luminescence; activation, % at 11.2 µM; actives 1% (n = 650,000); AID 1508602; in the data active = activation above about 4.9%;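 note: 0% = median of compound wells and 100% = cells with positive control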
FBW7 act: activators of human E3 ligase FBW7. Q969H0. AlphaScreen FBW7–phospho-cyclin E peptide binding, activator screen. normalized activity (activation), % at 26.1 µM. actives 0.13% (n = 650,000); in the data active = normalized activity above about 1.9%;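 note: purified mutant Fbw7 with reduced substrate affinity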
TEAD-YAP inh: TEAD-YAP interaction inhibition | HEK-TIYL cells, TEAD-Gal4/YAP UAS-luciferase luminescence | inhibition, % at 9.12 µM | actives 1.4% (n = 640,000); in the data active = inhibition above about 32%;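 note: 0% = median of test compound wells and 100% = reference inhibitor wells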
MITF inh: inhibitors of human MITF; O75030; AlphaScreen MITF homodimerization, bead proximity signal; inhibition, % at 2.6 µM; actives 0.91% (n = 650,000); AID 1259374; in the data active = inhibition above about 50%;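 note: 0% = vehicle wells with protein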
Target sequence (O75030 whole entry, looked up): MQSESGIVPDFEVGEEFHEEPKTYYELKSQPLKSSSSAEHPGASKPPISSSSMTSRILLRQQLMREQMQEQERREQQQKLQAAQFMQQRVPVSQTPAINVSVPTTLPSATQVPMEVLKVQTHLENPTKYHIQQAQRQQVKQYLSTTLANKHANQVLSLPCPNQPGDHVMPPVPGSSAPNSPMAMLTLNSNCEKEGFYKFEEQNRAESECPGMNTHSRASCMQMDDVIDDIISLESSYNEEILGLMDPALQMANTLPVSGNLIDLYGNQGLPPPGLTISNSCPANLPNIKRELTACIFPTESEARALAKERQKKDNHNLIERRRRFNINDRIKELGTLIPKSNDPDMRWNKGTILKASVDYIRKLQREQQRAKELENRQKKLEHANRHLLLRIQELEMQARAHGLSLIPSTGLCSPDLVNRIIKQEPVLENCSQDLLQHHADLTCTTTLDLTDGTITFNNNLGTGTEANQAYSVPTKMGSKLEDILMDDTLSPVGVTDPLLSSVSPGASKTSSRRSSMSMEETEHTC
* marks the source's active call; other numbers are inactive results.

SMILES	GPR151 activ	FBW7 act	TEAD-YAP inh	MITF inh
CCNc1nc(Nc2cc(OC)c(OC)c(OC)c2)c2ncn(-c3ccccc3)c2n1	-0.4	-0.1	47.3*	10.4
CCOC(=O)c1cnc2c(OC)cccc2c1Nc1cc(OC)c(OC)c(OC)c1	0.2	0.0	55.9*	1.7
O=C1CCCN1CCn1cnc2c(Nc3ccccc3)nc(Nc3ccc(C(F)(F)F)cc3)nc21	-0.4	0.5	-14.2	8.8
S=C(NNc1nc(N2CCCC2)nc(N2CCCC2)n1)NC1CCCCC1	0.2	-0.5	39.2*	-10.8
CCN1C(=O)/C(=C2\SC(N3CCCCCC3)=NC2=O)c2cc(Br)ccc21	-1.6	0.3	-23.1	5.4
CN1CCN(c2ccc(-c3nc(NCCO)c4ncn(-c5ccsc5)c4n3)cc2)CC1	-1.1	0.0	86.9*	11.7
CCN(CC)Cc1c(O)ccc2c([N+](=O)[O-])c(C)n(-c3ccc(OC)cc3)c12	-0.5	0.0	37.0*	-6.9
COc1ccc(C(=O)Nn2c(SCc3cccc(Br)c3)nc3ccccc3c2=O)cc1	0.4	-0.1	51.8*	-0.5
O=C(NCc1ccccc1)/C(=C\C=C\c1ccccc1)NC(=O)c1ccc([N+](=O)[O-])cc1	-1.0	-0.1	55.6*	4.1
CC1=C(C(=O)OCCc2ccccc2)C(c2cccc(Cl)c2Cl)C2=C(CC(C)(C)CC2=O)N1 (stereo not given)	-0.6	-0.1	3.0	4.0
Cc1cc(C(=O)CSc2nnc(N)s2)c(C)n1Cc1ccco1	-0.8	-0.1	36.6*	6.8
Cc1ccc(C(Nc2cccc(C)n2)c2ccc3cccnc3c2O)cc1 (stereo not given)	-0.4	-1.0	76.4*	6.3
Cc1c(C(=O)NC2CCCCC2)sc2ncn(CC(=O)N3CCCCC3C)c(=O)c12 (stereo not given)	0.4	2.0*	-0.4	22.4
Cc1ccc(NC(=O)c2sc(=S)n3c2[nH]c(=O)c2ccccc23)cc1	-0.4	0.0	-3.3	8.8
CCOC(=O)c1[nH]c(C)c(C(=O)c2ccc(C)cc2)c1C	1.3	-0.1	33.8*	6.3
Cc1ccc(-c2cncc(-c3cc(=O)[nH]c(C)n3)c2)cc1	3.3	-0.3	-0.3	-4.3
COc1cc(Nc2nc(-c3c(C)noc3C)nc3c2ncn3Cc2ccc(C(F)(F)F)cc2)cc(OC)c1OC	2.0	0.3	52.2*	5.9
Cn1c(=NC(=O)CN2C(=O)CCC2=O)sc2cc(F)cc(F)c21	1.8	0.0	0.8	-3.1
CCn1c(C(O)c2ccc(OC)c(OC)c2)nc2ccccc21 (stereo not given)	1.4	0.0	26.2	4.3
COc1cc(Nc2nc(NCCc3ccc(O)cc3)c3[nH]cnc3n2)cc(OC)c1OC	-0.3	-0.1	46.0*	-8.3
Cc1cc(C(=O)COC(=O)c2cccs2)c(C)n1Cc1cccs1	-1.3	-0.1	52.7*	13.6
COCCOC(=O)c1ccc(NC(=O)COc2ccc(Cl)c(C)c2)cc1	-0.2	0.8	10.8	4.0
COc1cccc(C(=O)/C=C\Nc2ccc(Br)cc2)c1	-8.7	0.0	53.7*	-14.0
COc1ccc(C(=O)Oc2cc3c4c(c2)C(C)=CC(C)(C)N4C(=O)C3=O)cc1OC	-0.4	0.0	9.0	10.0
COc1cc(CNc2ccc3c(c2)CCN3C(C)=O)cc(OC)c1OC	0.3	0.1	67.1*	0.7
SMILES	GPR151 activ	FBW7 act	TEAD-YAP inh	MITF inh
Cc1cc(C(=O)NCC2CCC3(CCN(CCC(C)c4ccccc4)CC3)O2)n(C)n1 (stereo not given)	-1.7	0.0	-2.7	2.7
Cc1ccc(O)c(/C=C2/C(=O)NN(c3ccc(C)c(C)c3)C2=O)c1	-0.1	0.2	0.8	10.7
CCOC(=O)CN(Cc1ccccc1)c1ccnc(Nc2ccc(-n3nc(C)nc3C)cc2)n1	0.6	-0.2	52.6*	-0.3
CC1=C(C(=O)NCCc2ccc(S(N)(=O)=O)cc2)C2(CCC(C)CC2)OC1=O (stereo not given)	-1.8	2.0*	-7.2	18.8
O=C(NCC1CCCO1)c1ccc(CNc2nc(=S)[nH]c3ccccc23)cc1 (stereo not given)	0.9	-0.1	4.7	8.9
CCN(CC)c1ccc2cc(-c3nc4ccccc4n3C)c(=O)oc2c1	0.5	0.7	32.6*	-1.6
COc1ccccc1NC(=O)Cc1nn(C)c(=O)c2ccccc12	0.4	0.0	35.6*	13.1
O=C(NCc1nnc(SCc2ccccc2F)o1)c1ccc(F)cc1	0.8	0.1	60.5*	3.0
O=C(CSc1ccc(-c2ccccn2)nn1)Nc1ccc(F)c(F)c1	-2.3	-1.9	-1.1	17.3
O/N=C1\CCCc2nonc21	0.9	0.0	4.5	-4.0
COc1cccc2c1OC(c1cccc(Cl)c1)N1N=C(c3ccc(C)o3)CC21 (stereo not given)	-1.2	0.1	40.6*	5.2
COc1cccc(-n2c(SCC(=O)Nc3ccc(C)cc3)nc3n[nH]c(C)c3c2=N)c1	3.3	-0.3	6.4	10.8
CN(C)c1ccc(/C=N/Nc2cn[nH]c(=O)n2)cc1	-5.6	-0.5	81.3*	13.2
Cc1nc(SCC(=O)Nc2cc(C(N)=O)cc(C(N)=O)c2)c2c(C)c(C)sc2n1	0.4	15.6*	-3.6	-5.3
CCOC(=O)c1c(Cl)ccc2cnc(Nc3ccc(-n4cnc(N5CCOCC5)n4)cc3)nc12	0.1	-0.2	58.6*	-0.8
COc1cccc(C=O)c1OCc1ccc(Br)cc1	-2.1	0.1	-8.2	-9.0
CCOC(=O)CN1CCN(c2ccc(-c3cccc(C=O)c3)cn2)CC1	-0.8	0.5	10.8	14.6
COc1ccccc1Cc1nc2cc(C)c(C)cc2[nH]c1=O	0.6	0.0	7.0	6.8
Cc1ccc(C(=O)c2oc3ccc(N)cc3c2C)cc1	0.0	0.1	53.6*	-4.7
O=C(c1ccc(-n2nnc3ccccc3c2=O)cc1)N1CCC(Cc2ccccc2)CC1	-0.6	-0.1	5.1	2.2
Cc1ccc(C(=O)Oc2ccc(C3Oc4ccccc4C4CC(c5ccc(C)cc5)=NN43)cc2)cc1 (stereo not given)	0.9	-0.1	-49.4	-11.1
COc1ccc(NC(=O)c2cc3cc(OC)ccc3oc2=Nc2ccc(C(=O)O)cc2)c(OC)c1	0.0	-0.2	-8.6	10.0
O=C(CNCc1ccccc1)Nc1ccc(N2CCCC2)cc1	-0.3	0.6	-20.6	12.2
COC(=O)c1ccc(C2C3=C(CC(c4ccc(OC)cc4)CC3=O)Nc3ccccc3N2C(=O)CCC(=O)O)cc1 (stereo not given)	0.6	0.2	-5.1	7.9
Nc1cccc(-c2nc(NCCOc3ccccc3)c3ncn(-c4ccccc4)c3n2)c1	-1.1	0.1	8.5	5.9
SMILES	GPR151 activ	FBW7 act	TEAD-YAP inh	MITF inh
COCCNC(=O)c1cccc(OC2CCN(Cc3ccc(F)c(OC)c3)CC2)c1	-0.4	-0.1	1.1	15.3
O=C(CCc1ccccc1)Nc1ccc(Cc2ccncc2)cc1	1.5	-0.2	40.5*	0.3
COc1ccc(CC(=O)N2CCC3(CC2)OCc2cccc(OC)c2O3)cc1OC	1.2	-0.2	65.0*	8.0
Nn1c(CSc2nc3ccccc3o2)nnc1CSc1nc2ccccc2o1	-1.2	-0.2	4.0	0.4
O=C(c1ccc2cc[nH]c2c1)N1CCN(C(=O)c2ccccc2O)CC1	1.6	-0.1	8.0	10.9
CC(C)CNc1cc(N2CCOCC2)c2noc3c2c1C(=O)c1ccccc1-3	-1.0	-0.3	2.7	51.5*
COc1ccc(N2CCN(c3ncnc4c3cnn4CCNC(=O)c3cccs3)CC2)cc1	0.7	-0.2	36.9*	-7.3
COc1ccc2[nH]cc(NC(=O)N3CCC(O)CC3)c(=O)c2n1	1.0	-0.2	-4.3	9.0
